Measurements taken from paper PMC4336329 (PLoS ONE, 2015).
Screen size: about 310,000 compounds; about 14,000 (4.5%) showed an effect of 50% or more. The effect is printed as a negative number. The sample holds strong results, similar compounds and a random draw of the others, so the mix is not that of the screen.

target: human ether-à-go-go-related gene (hERG) potassium channel (human, UniProt Q12809); experiment: primary screen, population patch clamp on CHO cells stably expressing hERG; higher = less effect of the substance
Sequence (Q12809 whole entry, looked up): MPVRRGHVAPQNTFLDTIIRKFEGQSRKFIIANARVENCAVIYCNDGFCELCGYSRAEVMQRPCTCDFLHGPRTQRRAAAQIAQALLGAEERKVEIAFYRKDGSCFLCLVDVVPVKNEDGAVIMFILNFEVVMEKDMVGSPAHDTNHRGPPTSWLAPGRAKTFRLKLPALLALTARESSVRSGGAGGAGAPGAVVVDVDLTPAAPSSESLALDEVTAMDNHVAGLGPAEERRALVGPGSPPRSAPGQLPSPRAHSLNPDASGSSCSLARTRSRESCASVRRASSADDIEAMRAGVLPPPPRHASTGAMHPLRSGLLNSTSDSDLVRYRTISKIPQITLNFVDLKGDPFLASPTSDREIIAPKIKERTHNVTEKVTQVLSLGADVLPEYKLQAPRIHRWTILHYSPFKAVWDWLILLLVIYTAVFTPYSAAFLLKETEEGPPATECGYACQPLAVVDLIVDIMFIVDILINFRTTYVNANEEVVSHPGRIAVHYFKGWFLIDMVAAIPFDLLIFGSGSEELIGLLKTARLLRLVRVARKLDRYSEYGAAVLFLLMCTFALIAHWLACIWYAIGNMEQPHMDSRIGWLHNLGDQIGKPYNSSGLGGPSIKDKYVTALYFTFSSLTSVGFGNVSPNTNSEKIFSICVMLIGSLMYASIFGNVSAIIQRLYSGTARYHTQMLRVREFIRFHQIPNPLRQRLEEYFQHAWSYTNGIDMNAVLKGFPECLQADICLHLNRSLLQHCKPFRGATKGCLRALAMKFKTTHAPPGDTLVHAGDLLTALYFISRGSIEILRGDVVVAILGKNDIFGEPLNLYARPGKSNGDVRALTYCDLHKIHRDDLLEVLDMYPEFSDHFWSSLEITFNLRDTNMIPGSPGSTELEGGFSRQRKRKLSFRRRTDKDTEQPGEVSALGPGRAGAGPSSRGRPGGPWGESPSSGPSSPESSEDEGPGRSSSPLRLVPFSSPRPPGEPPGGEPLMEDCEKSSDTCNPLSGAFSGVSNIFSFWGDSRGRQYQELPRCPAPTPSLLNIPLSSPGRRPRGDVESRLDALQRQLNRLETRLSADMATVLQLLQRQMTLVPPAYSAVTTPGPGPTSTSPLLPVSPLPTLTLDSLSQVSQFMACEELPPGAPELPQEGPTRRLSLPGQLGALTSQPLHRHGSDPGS
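Also: peak tail current of the secondary pulse compared with the same well before compound.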

Row | Compound | hERG current change (%, negative = inhibition) at 10uM
1 | Clc1ccc(C[n+]2c(-c3ccccc3)cc(-c3ccccc3)cc2-c2ccccc2)cc1.[O-][Cl+3]([O-])([O-])[O-] | -79.5%
2 | CC(NC(=O)c1ccc([N+](=O)[O-])cc1Cl)C1CC2CCC1C2 (stereo not drawn) | -58.2%
3 | COc1cc(CC(=O)OCC(=O)NC2CC2)cc(OC)c1OC | 10.4%
4 | CC1Cc2ccccc2N1c1ncnc2nc[nH]c12 (stereo not drawn) | -6.58%
5 | COc1ccc(C(=O)NCc2ccccc2CN2CCCC2)cc1S(=O)(=O)Nc1ccc(C)cc1 | -57.9%
6 | C=CCn1c2ccccc2c2nnc(SC(CC)C(=O)Nc3nc(C)c(C(=O)OCC)s3)nc21 (stereo not drawn) | -43.9%
7 | CCCC(=O)N(CCN1CCOCC1)c1nc2c(OC)ccc(OC)c2s1.Cl | -15.5%
8 | CCc1ccc(-c2nc(CN3CCC(C(=O)NCc4ccc(F)cc4)CC3)c(C)o2)cc1 | -50.5%
9 | O=C(CSc1nc2c(sc3ccccc32)c(=O)n1CCCN1CCOCC1)NC1CCCC1 | -64.7%
10 | Cc1cccc(Nc2ncnc(N)c2[N+](=O)[O-])n1 | 17.8%
11 | COc1ccc(CN2CCc3ccc(NC(=O)CCc4ccccc4OC)cc3C2)c(O)c1 | -35.2%
12 | CCc1ccc(NC(=O)C2CCN(C(=O)[C@@H]3Cc4ccccc4CN3)CC2)cc1 | -59.5%
13 | COCCCNC(=O)CCC(=O)Nc1ccc2nc(N3CCOCC3)cc(C)c2c1 | 4%
14 | Cc1cc(C(=O)NNC(=O)c2cccs2)c(C)o1 | 7.06%
15 | CC(Sc1nncn1C)C(=O)Nc1ccc(S(N)(=O)=O)cc1 (stereo not drawn) | 15.7%
16 | Cc1cccnc1NC(=O)Nc1ccccc1 | 1.64%
17 | CNC(=S)N(CCO)Cc1cc2cc3c(cc2[nH]c1=O)OCO3 | 24%
18 | COc1ccc(O)c(CN2CCCC(C(=O)Nc3cccc(-n4cccn4)c3)C2)c1 (stereo not drawn) | -14.9%
19 | O=[N+]([O-])c1ccc(OCCOCCOc2ccc([N+](=O)[O-])cc2)cc1 | -16.6%
20 | Cn1c(N=Nc2ccccc2)nc2ccccc21 | 4.08%
21 | CSc1ccc(C(=O)C2CCCN(Cc3cc4ccccc4[nH]3)C2)cc1 (stereo not drawn) | -48.8%
22 | CN1CCN(S(=O)(=O)c2ccc([N+](=O)[O-])cc2)CC1 | -14.6%

Row | Compound | hERG current change (%, negative = inhibition) at 10uM
23 | CN(CC(=O)Nc1ccccc1Br)C(=O)CNC(=O)c1ccc(Oc2ccccc2)cc1 | -17.8%
24 | O=C(Nc1nnc(-c2cccs2)o1)c1cccc(F)c1 | 11.8%
25 | COc1nc(NCCO)nc(Nc2ccc([N+](=O)[O-])cc2)n1 | -40.2%
26 | Cc1ccc(S(=O)(=O)N2CCN(Cc3ccccc3)CC2)cc1 | -9.58%
27 | C/C(=N\NC(=O)C(NC(=O)c1ccccc1)C(C)C)c1ccccc1 (stereo not drawn) | 21.2%
28 | NC(=O)C(F)(F)C12OC3C4C5CC(C6C5C3C61)C42 (stereo not drawn) | 15.1%
29 | Cc1cc(C)cc(NC(=S)NCC2CCN(C(C)c3ccccc3)C2)c1 (stereo not drawn) | -63.3%
30 | CCOc1ccc(N(C)S(=O)(=O)c2ccc(C)c(C(=O)NCc3ccccc3OC)c2)cc1 | -6.23%
31 | C/C=C(\C)CN1CCC(n2nccc2NC(=O)c2ccc(OC)cc2)CC1 | 2.92%
32 | COc1cc(/C=N/NC(=O)CNC(=O)c2ccc3c(c2)OCCO3)ccc1O | 1.98%
33 | Clc1ccc(-c2cnc3n2CCCCC3)cc1 | -46.4%
34 | O=C1CCCC2=C1C(c1cccnc1)Nc1ccccc1N2 (stereo not drawn) | 5.41%
35 | O=C(c1ccc(N2CCOCC2)c([N+](=O)[O-])c1)N1CCCC(C(F)(F)F)C1 (stereo not drawn) | 2.23%
36 | CN1C(C(=O)NCc2ccco2)CC2Cn3c(nc4cc(Cl)c(Cl)cc43)C21 (stereo not drawn) | -43.2%
37 | COc1ccc(-n2nc(C(=O)NCC(=O)N3CCN(c4ccccc4OC)CC3)c3ccccc3c2=O)c(OC)c1 | -18.4%
38 | O=C(c1ccc(Cl)c(S(=O)(=O)N2CCCC2)c1)N1CCN(c2ccccn2)CC1 | -31.3%
39 | COc1ccc(-c2oc3ncnc(N)c3c2-c2ccccc2)cc1 | 6.52%
40 | CCCN1C(=O)/C(=C/c2nc3ccccc3c(=O)[nH]2)c2ccccc21 | 1.75%
41 | COc1ccc(S(=O)(=O)c2c(O)c3ccc(C(=O)Nc4ccccc4F)cc3[nH]c2=O)cc1 | -0.579%
42 | Br.CN(/N=C/c1ccncc1)C1=NCCN1 | 5.06%
43 | O=C(CSc1ccc2nnc(-c3cccnc3)n2n1)Nc1ccccc1C(F)(F)F | -33.3%
44 | CCOc1ccc(N2CC(O)(c3ccc(F)cc3)[N+]3=C2CCCC3)cc1.[Br-] (stereo not drawn) | -71.6%

Row | Compound | hERG current change (%, negative = inhibition) at 10uM
45 | CCOC(=O)C1=C(C)NC(=S)NC1c1ccc(-c2cccc(Cl)c2C)o1 (stereo not drawn) | 14.4%
46 | COc1ccc2c(Cl)c(-c3nnc4n3CCCCC4)sc2c1 | -51.2%
47 | COC(=O)c1cc(C(=O)OC)cc(N2C(=O)CC(NNC(=O)c3ccc(C)cc3)C2=O)c1 (stereo not drawn) | -11.5%
48 | O=[N+]([O-])c1ccc2c(c1)C(N1CCOCC1)/C(=C/COc1ccc(F)cc1)O2 (stereo not drawn) | -26%
49 | Cc1ccsc1CN(C)C(=O)CN1C(=O)NC(c2ccccc2)(c2ccccc2)C1=O | -21.5%
50 | COC(=O)c1ccc(OCC2c3cc(OC)c(OC)cc3CCN2C(C)=O)cc1 (stereo not drawn) | 8.8%
51 | CCc1noc(C)c1C(=O)Nc1ccc(C)c(S(=O)(=O)N2CCCCCC2)c1 | -45.6%
52 | Cc1cccc(OCC(=O)N2CCN(Cc3cccnc3)CC2)c1.O=C(O)C(=O)O | -3.95%
53 | O=C(NCCCCCc1nc2ccccc2[nH]1)c1ccccc1Cl | -6.43%
54 | CCN(C(=O)COC(=O)/C=C/c1ccco1)c1c(N)n(Cc2ccccc2)c(=O)[nH]c1=O | -1.01%
55 | CCC1Oc2ccccc2N(CC(=O)NCCC2=CCCCC2)C1=O (stereo not drawn) | 3.64%
56 | CCOC(=O)C1=C(C)NC(=O)NC1c1cc2c(cc1Br)OCO2 (stereo not drawn) | 6.32%
57 | Cc1cccnc1NC1=NCC(C)S1 (stereo not drawn) | 3.1%
58 | Cc1c(C(=O)OCC(=O)N(C)Cc2ccccc2)oc2ccccc12 | -29.4%
59 | Cc1c(C(=O)NCc2cccnc2)sc2nc(-c3ccccc3)cn12 | -55.2%
60 | Cc1ccc(CSC2=NCCN2C(=O)c2ccc([N+](=O)[O-])cc2)cc1 | -42.9%
61 | CC(C)OC(=O)/C(C#N)=C\c1cccnc1 | 26.3%
62 | CN(C)CCN=Cc1c(O)n(Cc2ccccc2)c(=O)c2ccccc12 | -52.2%
63 | c1ccc(Cn2c3ccccc3c3nnc(SCCN4CCCCC4)nc32)cc1 | -67.7%
64 | Cn1c2c(c(=O)n(C)c1=O)CN(CC1CCCO1)CN2 (stereo not drawn) | 9.87%
65 | CCn1c(=O)c(C(=O)NCCNCCO)c(O)c2ccccc21.Cl | 5.89%
66 | O=C(c1ccc(-c2ccccc2)c(F)c1)C1CCCN(CCO)C1 (stereo not drawn) | -44.8%

Row | Compound | hERG current change (%, negative = inhibition) at 10uM
67 | Cc1ccc(S(=O)(=O)Nc2cccc(C(=O)NCC(C)(C)N3CCOCC3)c2)cc1F | -50.3%
68 | CCC(C)NS(=O)(=O)c1ccc(OCC(=O)Nc2ccc3c(c2)OCCO3)cc1 (stereo not drawn) | -26.3%
69 | C=CCOc1ccccc1CN1CCC(Cc2ccccc2)CC1 | -70.3%
70 | CC(C)(C)c1ccccc1NC(=O)CN1C(=O)NC2(CCCC2)C1=O | 1.01%
71 | CCCCN1CC(=O)N2[C@H]3c4ccccc4OC[C@@H]3[C@H](c3ccccc3)[C@]2(C)C1=O | -19.9%
72 | CC1(C)NC(=O)N(CC(O)COC2CCCCC2)C1=O (stereo not drawn) | 8.64%
73 | Brc1cccc(CNCC2CCCO2)c1 (stereo not drawn) | 4.72%
74 | CN(c1ccccc1)c1nc(N)c([N+](=O)[O-])c(NCc2ccccc2)n1 | 17.6%
75 | CCN(C(=O)COC(=O)C1CCN(S(=O)(=O)c2ccc(C)c(C)c2)CC1)C1CCS(=O)(=O)C1 (stereo not drawn) | -7.82%
76 | O=C(CNC(=O)c1ccccc1)OCC(=O)c1ccc(Cl)s1 | 0.566%
77 | O=C(CSc1nc2ccccc2c(=O)n1Cc1ccco1)NCc1ccccc1 | -29.3%
78 | COc1cc(N/C(N)=N/c2nc(C)cc(C)n2)c(OC)cc1Cl | -56.7%
79 | C/C(=C/c1ccccc1)C(=O)N1CCN(c2ccc(F)cc2)CC1 | -42.2%
80 | CCN(CC)C(=O)C1CCCN(C/C=C/c2ccccc2[N+](=O)[O-])C1 (stereo not drawn) | -33%
81 | Fc1ccc(C2CC(c3ccc(F)cc3)n3ncnc3N2)cc1 (stereo not drawn) | -60%
82 | Cn1c(SCC(=O)NCc2ccc3c(c2)OCO3)nc2c(c1=O)SCC2 | -21%
83 | C=CCNC(=O)c1ccc(C(=O)c2ccccc2)cc1 | -27.8%
84 | CSc1nc2c(c(=O)[nH]1)C(c1ccccc1Cl)CC(=O)N2 (stereo not drawn) | 12.8%
85 | CCCCN(CC)CCNC(=O)c1cc2c(-c3ccc(Cl)cc3)nn(C)c2s1 | -74.8%
86 | CN(Cc1ccccn1)Cc1nc(COc2ccccc2)no1 | -2.85%
87 | CNC(=S)N/N=C/c1ccc(N2CCOCC2)s1 | 51.6%
